From the antibiotic and cytotoxicity screens of Wong et al. (2023) come the findings set out here.

Out of some 39,000 compounds screened, about 1,500 (3.8%) were called active. The list comes from a sample in which actives are over-represented; it also holds similar structures and randomly drawn compounds.

The assay relates to HSkMC (human skeletal muscle cells). Briefly: cytotoxicity call (relative viability < 0.9). Particulars: 10 µM.
Take `C[C@@H]1CN([C@H](C)CO)C(=O)c2cc(C#C[C@@H](C)O)cnc2O[C@@H]1CN(C)C(=O)Nc1ccc(C(F)(F)F)cc1`: the cytotoxicity call was “inactive”.

In the case of `CC/C(=C\C(=O)O)c1ccccc1`, the cytotoxicity call is “inactive”.

As for `Cc1ccc(S(=O)(=O)Nc2ccc3c(c2)CC(=O)N([C@H](C)CO)C[C@H](C)[C@H](CN(C)Cc2ccc(-c4ccccc4)cc2)O3)cc1`, the cytotoxicity call is “inactive”.

Take `C[C@H](CO)N1C[C@H](C)[C@H](CN(C)CC2CCCCC2)OCCCC[C@H](C)Oc2ccc(NC(=O)Nc3ccccc3)cc2C1=O`: the cytotoxicity call was “active”.

Regarding `C=CC(=O)N1CC[C@@H](Oc2nc(Nc3ccc(N4CCC(N5CCN(C)CC5)CC4)cc3)c(C(N)=O)nc2CC)C1`, the cytotoxicity call was “active”.

As to `COc1ccc(NC(=O)Nc2ccc3c(c2)C(=O)N([C@@H](C)CO)C[C@H](C)[C@H](CN(C)Cc2ccc(C(F)(F)F)cc2)OCCCC[C@@H](C)O3)cc1`, the cytotoxicity call is “inactive”.

As for `C[C@H](CO)N1C[C@H](C)[C@@H](CN(C)Cc2ccc(C(=O)O)cc2)OCCCC[C@H](C)Oc2ccc(NC(=O)C3CCCCC3)cc2C1=O`, the cytotoxicity call is “inactive”.

Consider `Cc1ccc(S(=O)(=O)Nc2ccc3c(c2)C(=O)N([C@@H](C)CO)C[C@H](C)[C@H](CN(C)Cc2ccc(C(F)(F)F)cc2)OCCCC[C@@H](C)O3)cc1`, for which the cytotoxicity call was “inactive”.

For the compound `C[C@@H]1CN([C@H](C)CO)C(=O)c2cc(NS(=O)(=O)c3ccccc3)ccc2O[C@H]1CN(C)Cc1ccc(Oc2ccccc2)cc1`, the cytotoxicity call is “inactive”.

Turning to `CCCCNc1ccccc1`, the cytotoxicity call is “inactive”.

Take `O=C1O[C@@H](c2ccccc2)[C@@H](c2ccccc2)N2[C@@H](c3ccc(O)cc3)[C@]3(C(=O)Nc4ccc(C#CC5(O)CCCCCC5)cc43)[C@@H](C(=O)N3CCCCCCC3)[C@H]12`: the cytotoxicity call was “inactive”.

As to `O=C1CN(S(=O)(=O)Cc2ccccc2)C[C@H]2[C@H](c3ccc(C#Cc4cccc(F)c4)cc3)[C@H](CO)N12`, the cytotoxicity call was “active”.

In the case of `C[C@H]1CN([C@@H](C)CO)C(=O)c2cc(C#Cc3ccncc3)cnc2O[C@@H]1CN(C)S(=O)(=O)c1ccccc1F`, the cytotoxicity call was “inactive”.

Take `Cc1ccc(S(=O)(=O)Nc2ccc3c(c2)C(=O)N([C@H](C)CO)C[C@@H](C)[C@H](CN(C)Cc2ccc(Cl)c(Cl)c2)OCCCC[C@H](C)O3)cc1`: the cytotoxicity call is “inactive”.

As to `C[C@@H]1CN([C@H](C)CO)S(=O)(=O)c2ccc(C#CC(C)(C)O)cc2O[C@H]1CN(C)C(=O)C1CCCCC1`, the cytotoxicity call was “inactive”.

Regarding `CCCNC(=O)N1C[C@@H](O)COC[C@H]2O[C@H](CC(=O)NCc3ccncn3)CC[C@@H]21`, the cytotoxicity call is “inactive”.

For the compound `COc1cccc(NC(=O)N[C@@H]2C=C[C@@H](CC(=O)N3CCN(C)CC3)O[C@H]2CO)c1`, the cytotoxicity call is “inactive”.

As for `COc1ccccc1C#Cc1ccc2c(c1)O[C@@H](CN(C)Cc1cccnc1)[C@@H](C)CN([C@H](C)CO)S2(=O)=O`, the cytotoxicity call is “inactive”.

`C[C@@H]1CN([C@H](C)CO)C(=O)c2cc(NC(=O)C3CCCCC3)ccc2O[C@@H](C)CCCCO[C@H]1CN(C)S(=O)(=O)c1ccccc1`: the cytotoxicity call is “inactive”.

For the compound `C[C@@H]1CN([C@@H](C)CO)C(=O)c2cc(NC(=O)Nc3ccccc3)ccc2O[C@H]1CN(C)Cc1ccc(C(F)(F)F)cc1`, the cytotoxicity call was “active”.

Take `COc1ccc(NC(=O)N(C)C[C@@H]2OCc3cnnn3CCCC(=O)N([C@H](C)CO)C[C@@H]2C)c(OC)c1`: the cytotoxicity call was “inactive”.

In the case of `O=C(CCCCn1c(=O)[nH]c2ccccc2c1=O)N1CCN(c2ncccn2)CC1`, the cytotoxicity call is “inactive”.

As to `C[C@@H]1CN([C@@H](C)CO)C(=O)c2cc(NC(=O)NC3CCCCC3)ccc2O[C@@H](C)CCCCO[C@@H]1CN(C)Cc1ccccc1`, the cytotoxicity call is “inactive”.

For `C[C@@H]1CCCCO[C@H](CN(C)Cc2ccc(Cl)c(Cl)c2)[C@@H](C)CN([C@H](C)CO)C(=O)c2cc(NC(=O)C3CCCCC3)ccc2O1`, the cytotoxicity call is “inactive”.

Take `Cc1ccc(S(=O)(=O)Nc2ccc3c(c2)CC(=O)N([C@H](C)CO)C[C@H](C)[C@@H](CN(C)Cc2ccc(-c4ccccc4)cc2)O3)cc1`: the cytotoxicity call was “inactive”.

For the compound `COc1ccc(CN(C)C[C@@H]2OCCCC[C@H](C)Oc3ccc(NC(=O)Nc4ccc(C(F)(F)F)cc4)cc3C(=O)N([C@@H](C)CO)C[C@@H]2C)cc1`, the cytotoxicity call is “active”.

For the compound `C[C@@H]1CN([C@@H](C)CO)C(=O)c2cccc(NC(=O)c3nc4ccccc4s3)c2O[C@H]1CN(C)C(=O)Nc1ccc(C(F)(F)F)cc1`, the cytotoxicity call is “inactive”.

With `COc1ccc(NC(=O)Nc2ccc3c(c2)C(=O)N([C@@H](C)CO)C[C@@H](C)[C@H](CN(C)C(=O)Nc2cccc4ccccc24)O3)cc1`, the cytotoxicity call is “inactive”.

Consider `Cc1ccc(S(=O)(=O)Nc2cccc3c2O[C@@H](CN(C)Cc2ccc(Oc4ccccc4)cc2)[C@@H](C)CN([C@@H](C)CO)C3=O)cc1`, for which the cytotoxicity call was “inactive”.

For the compound `COc1ccc(S(=O)(=O)N(C)C[C@@H]2OCCCC[C@@H](C)Oc3ccc(NC(=O)c4ccccc4)cc3C(=O)N([C@H](C)CO)C[C@H]2C)cc1`, the cytotoxicity call was “inactive”.

In the case of `O=C(C[C@H]1C[C@H]2c3cc(NC(=O)c4ccc5c(c4)OCO5)ccc3O[C@H]2[C@@H](CO)O1)NCc1cccnc1`, the cytotoxicity call is “inactive”.

Consider `C[C@H](CO)N1C[C@H](C)[C@H](CN(C)C)Oc2ccc(NC(=O)Cc3cn(C)c4ccccc34)cc2CC1=O`, for which the cytotoxicity call is “inactive”.

With `COc1ccc2c3c([nH]c2c1)[C@H](CO)N(C[C@]13CN(CCc2ccccc2)C1)C(=O)CN1CCOCC1`, the cytotoxicity call was “inactive”.

Regarding `COc1ccc(S(=O)(=O)N(C)C[C@H]2Oc3ccc(NC(=O)CCCN(C)C)cc3CC(=O)N([C@H](C)CO)C[C@@H]2C)cc1`, the cytotoxicity call is “inactive”.
